A selection: hits, their analogues and other compounds. The true share with any hit is near 2.4%.
D2 ag-1 = activates the human D2 dopamine receptor; activation, % (no concentration beside the values); 0.084% of 360,000 active; P14416; AID 624465; DiscoveRx PathHunter D2 beta-arrestin, luminescence, 90 min; 100% = 57 uM dopamine signal; in the data active = activation above about 40%
Target sequence (P14416 whole entry, looked up): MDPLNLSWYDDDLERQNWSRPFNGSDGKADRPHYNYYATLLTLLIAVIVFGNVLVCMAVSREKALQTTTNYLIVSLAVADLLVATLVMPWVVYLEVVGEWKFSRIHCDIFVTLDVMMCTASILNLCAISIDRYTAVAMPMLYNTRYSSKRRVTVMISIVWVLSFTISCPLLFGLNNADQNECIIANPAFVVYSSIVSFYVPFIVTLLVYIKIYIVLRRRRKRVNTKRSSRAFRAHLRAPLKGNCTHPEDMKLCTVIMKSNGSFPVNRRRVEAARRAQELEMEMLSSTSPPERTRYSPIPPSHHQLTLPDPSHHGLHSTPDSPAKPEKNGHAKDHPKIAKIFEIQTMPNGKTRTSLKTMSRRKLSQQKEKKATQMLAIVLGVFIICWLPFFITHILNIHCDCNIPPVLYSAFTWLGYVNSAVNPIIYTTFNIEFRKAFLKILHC
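DiscoveRx PathHunter D2 beta-arrestin cells (2,100/well) attached overnight, then compound-stimulated 90 min at 37 C in HBSS/10 mM HEPES/0.1% Tween-20 buffer; beta-galactosidase complementation read by luminescence after 1 h at ambient temperature. Dopamine 57 uM final (EC100) as control.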
D2 ag-2 = D2 dopamine receptor (human) agonism | HEK293 T-REx D2 cells, calcium flux agonist mode | 0.53% of 340,000 active | P14416 | activation, % at 2 µM;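 active = activation over 3 SD above normal in the single-dose calcium agonist read, cut at about 30% in these data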; also: 0% is about no effect
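Tetracycline-induced HEK293 Trex cells with D2 receptor force-coupled to calcium signaling, plated overnight at 30 C and loaded with no-wash calcium dye. Calcium flux read kinetically for 180 s after compound addition; responses flag agonists.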
D2 PAM-1 = positive allosteric modulators of human D2 dopamine receptor | potentiation, % at 10 µM | 0.34% of 340,000 active | P14416 | HEK293 T-REx D2, calcium flux, EC20 dopamine potentiation;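 active = potentiation over 3 SD above the plate norm, cut at about 30% in these data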; also: 0% is about no effect
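Calcium flux readout, no-wash dye, 1 read/s. Inducible HEK293 Trex D2 line, overnight 30 C. Compound alone 180 s (agonist flags), then EC20 dopamine, another 180 s to score potentiation.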
D2 antagonist = D2 dopamine receptor (human) antagonism; 2% of 340,000 active; AID 485344; P14416; HEK293 TREx D2 cells, calcium flux, dopamine EC80; inhibition, % at 10 µM; in the data active = inhibition above about 30%; inactive = below that, where a call was filed; also: 0% is about no effect
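Inhibition of EC80 dopamine-driven calcium flux, recorded kinetically, defines activity here; cells are a tetracycline-induced HEK293 T-REx line expressing force-coupled D2.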
D2 PAM-2 = positive allosteric modulators of human D2 dopamine receptor | potentiation, % (test concentration not listed) | 0.23% of 360,000 active | DiscoveRx D2 beta-arrestin cells, luminescence, 90 min; 100% = 57 uM dopamine signal | AID 624464; in the data active = potentiation above about 50%
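PathHunter D2 cells, attached overnight at 37 deg C, received compound in DMSO plus dopamine at EC20 (50 nM final) for 90 min at 37 deg C. Beta-arrestin recruitment was read as luminescence after 1 h with detection reagent at ambient temperature.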
* hit, by the source's call.

What do the screens show for `O=C(Nc1ccc2nc(SCC(=O)N3CCCc4ccccc43)sc2c1)c1cccc(Cl)c1`?
D2 ag-2: -1.9; D2 PAM-1: 21.4

What do the screens show for `Cc1sc2ncnc(N3CCC(C(=O)NNC(=O)COc4ccc(Cl)cc4)CC3)c2c1C`?
D2 ag-1: 6.7; D2 PAM-2: 6.7

How did Cc1ccc([N+](=O)[O-])cc1NC(=O)CN(C1CCCCC1)S(=O)(=O)c1ccc(Cl)cc1 do in these assays?
D2 ag-1: -1.2; D2 ag-2: 0.0; D2 PAM-1: -17.8; D2 antagonist: 52.7*; D2 PAM-2: -37.2

Results for O=C(CN(CC1CCCO1)C(=O)CNS(=O)(=O)c1ccc(F)cc1)NCc1ccc(F)cc1 (stereo not given) ?
D2 ag-1: -1.5; D2 ag-2: 0.3; D2 PAM-1: 5.3; D2 antagonist: 36.6*; D2 PAM-2: -3.2

How did Cc1cc(NC(=O)CCC(=O)N(c2ccc(C)c(F)c2)C(C(=O)NC2CCCC2)c2ccco2)no1 (stereo not given) do in these assays?
D2 ag-1: 0.7; D2 PAM-1: -1.4; D2 PAM-2: -3.6

Results for COc1ccc(CCN(C)CC(O)COc2ccc(C(C)=O)cc2OC)cc1OC (stereo not given) ?
D2 ag-1: -2.1; D2 ag-2: 0.0; D2 PAM-1: 1.5; D2 antagonist: 36.0*; D2 PAM-2: -8.3

Results for COc1ccc2c(c1)c1nc3ccccc3nc1n2CCn1c(=O)oc2ccccc21 ?
D2 ag-1: -3.0; D2 ag-2: 0.3; D2 PAM-1: -0.8; D2 antagonist: 33.6*; D2 PAM-2: -7.7

How did Cc1ccc(CCNC(=O)CCNS(=O)(=O)c2ccc3c(c2)oc(=O)n3C)cc1 do in these assays?
D2 ag-1: -3.1; D2 ag-2: -0.1; D2 PAM-1: -10.8; D2 PAM-2: -0.2

How did O=c1c2ccccc2nc(-c2ccoc2)n1CCc1ccccc1 do in these assays?
D2 ag-1: -3.0; D2 ag-2: -0.2; D2 PAM-1: 62.4*; D2 antagonist: 1.5; D2 PAM-2: -0.1

Results for Cc1sc(N/N=C/c2cccs2)nc1-c1ccccc1 ?
D2 ag-1: inconclusive; D2 ag-2: 0.4; D2 PAM-1: -9.3; D2 antagonist: -15.5; D2 PAM-2: 66.4*

Results for COc1ccc(CCNC(=O)c2nonc2N)cc1OC ?
D2 ag-1: 1.0; D2 ag-2: 0.4; D2 PAM-1: -0.9; D2 antagonist: 7.1; D2 PAM-2: -15.0

Results for Cc1cc2n(n1)SC(Nc1cccc3ccccc13)N2 (stereo not given) ?
D2 ag-1: -1.5; D2 ag-2: 0.5; D2 PAM-1: 0.2; D2 antagonist: -2.1; D2 PAM-2: 11.0

What do the screens show for `CC(C)C(=O)NC(=S)Nc1ccc(S(=O)(=O)Nc2nccs2)cc1`?
D2 ag-1: 1.4; D2 ag-2: 1.0; D2 PAM-1: -5.5; D2 antagonist: 39.0*; D2 PAM-2: -3.6

Results for CCOC(=O)c1cc(C)n(CC2CCC(C(=O)Nc3ccc(C(=O)OC)cc3)CC2)c1C (stereo not given) ?
D2 ag-2: 0.7; D2 PAM-1: 7.9

How did COc1nc(N)nc(NC(=O)c2cccs2)c1N=O do in these assays?
D2 ag-1: -4.2; D2 PAM-2: 5.2

Results for COc1ccc(O)c(N)c1 ?
D2 ag-2: 1.1; D2 PAM-1: 43.2*; D2 antagonist: -18.6

How did Cc1ccc(S(=O)(=O)Nc2cc(C)c(O)c(S(=O)(=O)c3ccc(C)cc3)c2)cc1 do in these assays?
D2 ag-1: 13.1; D2 ag-2: -0.7; D2 PAM-1: -10.8; D2 antagonist: 4.0; D2 PAM-2: 87.6*

What do the screens show for `O=C(Nc1nnc(S(=O)(=O)N2CCCC2)s1)c1ccccc1Cl`?
D2 ag-1: -5.4; D2 ag-2: -1.9; D2 PAM-1: -4.1; D2 antagonist: 34.9*; D2 PAM-2: -2.4

Results for O=c1[nH]cnc2nc(-c3ccccc3)c(-c3ccccc3)nc12 ?
D2 ag-1: -2.4; D2 ag-2: 0.3; D2 PAM-1: 45.3*; D2 antagonist: -10.1; D2 PAM-2: -12.1

How did CC1=C(c2ccc(C)cc2)S(=O)(=O)N(Cc2ccc(C(=O)NCc3ccccc3F)cc2)C1=O do in these assays?
D2 PAM-1: -29.6

Screens as filed in PubChem BioAssay.
